Results as given in PMC5540273 (PLoS ONE, 2017).
Like-named read-outs stand apart in the source and are kept apart here.

Experiments:
MAPKAPK5 = settings: concentration: 1 μM, replicates: in singlicate; n = 1
MARK1 = settings: concentration: 1 μM, replicates: in singlicate; n = 1
MARK2 = settings: n = 1
MARK3 = settings: n = 1
MARK4 = settings: n = 1
MAST1 = settings: concentration: 1 μM, replicates: in singlicate; n = 1
MEK1 = tested on: T1, MEK1; settings: concentration: 1 μM, replicates: in singlicate; n = 1
T1 construct: gene MAP2K1

MEK2 = tested on: T2, MEK2; settings: concentration: 1 μM, replicates: in singlicate; n = 1
T2 construct: gene MAP2K2

MEK3 = tested on: T3, MEK3; settings: concentration: 1 μM, replicates: in singlicate; n = 1
T3 construct: gene MAP2K3

MEK4 = tested on: T4, MEK4; settings: concentration: 1 μM, replicates: in singlicate; n = 1
T4 construct: gene MAP2K4

MEK5 = tested on: T5, MEK5; settings: concentration: 1 μM, replicates: in singlicate; n = 1
T5 construct: gene MAP2K5

MEK6 = tested on: T6, MEK6; settings: concentration: 1 μM, replicates: in singlicate; n = 1
T6 construct: gene MAP2K6

MELK = settings: concentration: 1 μM, replicates: in singlicate; n = 1
MERTK = settings: concentration: 1 μM, replicates: in singlicate; n = 1
MET = settings: concentration: 1 μM, replicates: in singlicate; n = 1
MINK = tested on: T7, MINK; settings: concentration: 1 μM, replicates: in singlicate; n = 1
T7 construct: gene MINK1

MKK7 = settings: concentration: 1 μM, replicates: in singlicate; n = 1
MKNK1 = settings: concentration: 1 μM, replicates: in singlicate; n = 1
MKNK2 = settings: concentration: 1 μM, replicates: in singlicate; n = 1
MLCK = tested on: T8, MLCK; settings: concentration: 1 μM, replicates: in singlicate; n = 1
T8 construct: gene MYLK3

[1] = concentration: 1 μM, replicates: in singlicate
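Further: KINOMEscan kinase panel screen.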

## Nc1n[nH]c2cnc(-c3ccccc3)cc12 [SB-642124]
MAPKAPK5
  %Inh: 0%
MARK1
  %Inh: 0%
MARK2; [1]
  %Inh: 0%
MARK3; [1]
  %Inh: 0%
MARK4; [1]
  %Inh: 0%
MAST1
  %Inh: 14%
MEK1
  %Inh: 0%
MEK2
  %Inh: 0%
MEK3
  %Inh: 0%
MEK4
  %Inh: 37%
MEK5
  %Inh: 52%
MEK6
  %Inh: 0%
MELK
  %Inh: 28%
MERTK
  %Inh: 43%
MET
  %Inh: 0%
MINK
  %Inh: 53%
MKK7
  %Inh: 0%
MKNK1
  %Inh: 13%
MKNK2
  %Inh: 8%
MLCK
  %Inh: 1%

## COCCOCCOc1cc2ncc3c4ccc(C#N)cc4[nH]c3c2cc1OC
MAPKAPK5
  %Inh: 0%
MARK1
  %Inh: 0%
MARK2; [1]
  %Inh: 13%
MARK3; [1]
  %Inh: 7%
MARK4; [1]
  %Inh: 0%
MAST1
  %Inh: 69%
MEK1
  %Inh: 48%
MEK2
  %Inh: 80%
MEK3
  %Inh: 12%
MEK4
  %Inh: 0%
MEK5
  %Inh: 100%
MEK6
  %Inh: 0%
MELK
  %Inh: 54%
MERTK
  %Inh: 0%
MET
  %Inh: 10%
MINK
  %Inh: 90.9%
MKK7
  %Inh: 0%
MKNK1
  %Inh: 95.4%
MKNK2
  %Inh: 99.7%
MLCK
  %Inh: 95.8%

## CC(C)c1nc(-c2cccc(NS(=O)(=O)c3c(F)cccc3F)c2F)c(-c2ccnc(Nc3ccc(N4CCOCC4)nc3)n2)s1 [GSK2008607]
MAPKAPK5
  %Inh: 0%
MARK1
  %Inh: 0%
MARK2; [1]
  %Inh: 24%
MARK3; [1]
  %Inh: 0%
MARK4; [1]
  %Inh: 80%
MAST1
  %Inh: 0%
MEK1
  %Inh: 0%
MEK2
  %Inh: 64%
MEK3
  %Inh: 57%
MEK4
  %Inh: 100%
MEK5
  %Inh: 99.9%
MEK6
  %Inh: 59%
MELK
  %Inh: 81%
MERTK
  %Inh: 79%
MET
  %Inh: 85%
MINK
  %Inh: 60%
MKK7
  %Inh: 0%
MKNK1
  %Inh: 12%
MKNK2
  %Inh: 96%
MLCK
  %Inh: 0%

## Cc1ccc(F)c(C(=O)Nc2cccc(-c3nn4ccccc4c3-c3ccnc(Nc4cccc(F)c4)n3)c2)c1F [GSK361061]
MAPKAPK5
  %Inh: 0%
MARK1
  %Inh: 0%
MARK2; [1]
  %Inh: 14%
MARK3; [1]
  %Inh: 0%
MARK4; [1]
  %Inh: 14%
MAST1
  %Inh: 0%
MEK1
  %Inh: 3%
MEK2
  %Inh: 0%
MEK3
  %Inh: 0%
MEK4
  %Inh: 37%
MEK5
  %Inh: 95%
MEK6
  %Inh: 18%
MELK
  %Inh: 12%
MERTK
  %Inh: 75%
MET
  %Inh: 58%
MINK
  %Inh: 17%
MKK7
  %Inh: 10%
MKNK1
  %Inh: 21%
MKNK2
  %Inh: 0%
MLCK
  %Inh: 5%

## CC(C)(C)c1ccc2nccc(Nc3cccc(O)c3)c2c1 [GW856795]
MAPKAPK5
  %Inh: 0%
MARK1
  %Inh: 9%
MARK2; [1]
  %Inh: 2%
MARK3; [1]
  %Inh: 27%
MARK4; [1]
  %Inh: 21%
MAST1
  %Inh: 22%
MEK1
  %Inh: 46%
MEK2
  %Inh: 44%
MEK3
  %Inh: 49%
MEK4
  %Inh: 0%
MEK5
  %Inh: 52%
MEK6
  %Inh: 0%
MELK
  %Inh: 1%
MERTK
  %Inh: 0%
MET
  %Inh: 0%
MINK
  %Inh: 0%
MKK7
  %Inh: 31%
MKNK1
  %Inh: 47%
MKNK2
  %Inh: 23%
MLCK
  %Inh: 0%

## C[C@@H]1CC[C@@H](C(=O)Nc2ccccc2)CN1c1cc(-c2ccc3c(N)n[nH]c3c2)nc(N)n1 [GSK2286062]
MAPKAPK5
  %Inh: 0%
MARK1
  %Inh: 0%
MARK2; [1]
  %Inh: 9%
MARK3; [1]
  %Inh: 0%
MARK4; [1]
  %Inh: 0%
MAST1
  %Inh: 3%
MEK1
  %Inh: 15%
MEK2
  %Inh: 1%
MEK3
  %Inh: 33%
MEK4
  %Inh: 8%
MEK5
  %Inh: 4%
MEK6
  %Inh: 8%
MELK
  %Inh: 31%
MERTK
  %Inh: 39%
MET
  %Inh: 0%
MINK
  %Inh: 9%
MKK7
  %Inh: 0%
MKNK1
  %Inh: 0%
MKNK2
  %Inh: 12%
MLCK
  %Inh: 16%

## CN(c1ccc(NC(=O)Nc2cc(C(F)(F)F)ccc2F)cc1)c1ccnc(Nc2ccc(S(N)(=O)=O)cc2)n1 [GW809893]
MAPKAPK5
  %Inh: 0%
MARK1
  %Inh: 7%
MARK2; [1]
  %Inh: 22%
MARK3; [1]
  %Inh: 2%
MARK4; [1]
  %Inh: 1%
MAST1
  %Inh: 18%
MEK1
  %Inh: 0%
MEK2
  %Inh: 19%
MEK3
  %Inh: 51%
MEK4
  %Inh: 67%
MEK5
  %Inh: 98.8%
MEK6
  %Inh: 100%
MELK
  %Inh: 12%
MERTK
  %Inh: 98.2%
MET
  %Inh: 88%
MINK
  %Inh: 76%
MKK7
  %Inh: 2%
MKNK1
  %Inh: 50%
MKNK2
  %Inh: 98.9%
MLCK
  %Inh: 28%

## CCn1c(-c2nonc2N)nc2c(C#CC(C)(C)O)ncc(OCCCCN)c21.O=C(O)C(F)(F)F.O=C(O)C(F)(F)F [GSK507274]
MAPKAPK5
  %Inh: 0%
MARK1
  %Inh: 0%
MARK2; 1 µM
  %Inh: 68%
MARK3; 1 µM
  %Inh: 71%
MARK4; 1 µM
  %Inh: 0%
MAST1
  %Inh: 56%
MEK1
  %Inh: 0%
MEK2
  %Inh: 34%
MEK3
  %Inh: 0%
MEK4
  %Inh: 1%
MEK5
  %Inh: 0%
MEK6
  %Inh: 0%
MELK
  %Inh: 1%
MERTK
  %Inh: 30%
MET
  %Inh: 0%
MINK
  %Inh: 0%
MKK7
  %Inh: 0%
MKNK1
  %Inh: 0%
MKNK2
  %Inh: 11%
MLCK
  %Inh: 13%

## COC(=O)Nc1nc2cc(Oc3ccc(NC(=O)Nc4cc(C(F)(F)F)ccc4F)cn3)ccc2[nH]1.Cl.Cl [GW681170]
MAPKAPK5
  %Inh: 0%
MARK1
  %Inh: 0%
MARK2; [1]
  %Inh: 0%
MARK3; [1]
  %Inh: 14%
MARK4; [1]
  %Inh: 0%
MAST1
  %Inh: 24%
MEK1
  %Inh: 0%
MEK2
  %Inh: 2%
MEK3
  %Inh: 7%
MEK4
  %Inh: 0%
MEK5
  %Inh: 51%
MEK6
  %Inh: 0%
MELK
  %Inh: 6%
MERTK
  %Inh: 95.7%
MET
  %Inh: 73%
MINK
  %Inh: 18%
MKK7
  %Inh: 0%
MKNK1
  %Inh: 36%
MKNK2
  %Inh: 88%
MLCK
  %Inh: 0%
